# Bioassay records as filed in PubChem BioAssay.
# Giardia killer = Giardia lamblia killing; activity change, % at 7.66 µM, hits read low; Giardia lamblia trophozoite viability; 0.15% of 340,000 active; AID 540267; in the data active = activity change below about -80%; inconclusive = between about -30% and that limit;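 note: parasites exposed to compound for two days anaerobically before the ATP read; % is set by controls: 0 for no effect and ±100 for the full control effect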
#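 Giardia trophozoites, 100 cells per well, were exposed to compounds for 48 hrs at 37 deg C under anaerobic conditions; viability was then read as ATP content by bioluminescence after 15-30 min at room temperature.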
# RORg inh = blocks mouse ROR gamma transcriptional activity; AID 2551; Drosophila S2 Gal4-RORgamma UAS-luciferase reporter, 20 h; 5.4% of 310,000 active; Potency, µM (doses to about 53.6 µM), for inactives: top-dose activity change, negative = inhibition, actives largely listed as inhibitors; note: potency is the fitted concentration of half-maximal effect; % is set by controls: 0 for no effect and ±100 for the full control effect; nearly all actives have a fitted effect of over 60% in size
# Target sequence (P51450 whole entry, looked up, the tested form may be a part): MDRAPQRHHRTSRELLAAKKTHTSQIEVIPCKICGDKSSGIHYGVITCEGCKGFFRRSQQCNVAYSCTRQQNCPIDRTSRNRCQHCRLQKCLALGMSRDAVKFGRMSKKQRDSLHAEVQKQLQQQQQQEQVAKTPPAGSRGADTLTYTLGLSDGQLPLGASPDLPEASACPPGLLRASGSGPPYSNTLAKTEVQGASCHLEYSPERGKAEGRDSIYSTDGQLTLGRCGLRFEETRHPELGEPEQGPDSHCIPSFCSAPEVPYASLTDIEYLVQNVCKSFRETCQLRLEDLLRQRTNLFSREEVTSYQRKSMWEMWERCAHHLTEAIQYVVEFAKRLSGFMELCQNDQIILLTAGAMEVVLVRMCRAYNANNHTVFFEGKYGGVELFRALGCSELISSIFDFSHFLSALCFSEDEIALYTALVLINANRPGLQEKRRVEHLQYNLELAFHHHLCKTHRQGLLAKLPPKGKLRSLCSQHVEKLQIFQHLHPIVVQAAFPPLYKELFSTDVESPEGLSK
#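 Luciferase reporter read in Schneider cells carrying Gal4-RORγ (mouse) and UAS-Photinus luciferase; cells given compound 1 h before 700 uM copper sulfate induction, then incubated 20 h at ambient temperature.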
# SW480 rerep = DNA re-replication induction in SW480 cells; SW480 DNA re-replication, Hoechst DNA content imaging, 48 h; Potency, µM (titrated, usually from 46.1 µM), without a hit: at the top dose re-replication activation, hits mostly activators; 1.8% of 340,000 active; AID 624297; note: potency is the fitted concentration of half-maximal effect; % of control where 0% means no effect; nearly all actives have a fitted effect of over 55% in size
#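 250 cells/well; 23 nL cpd via pin tool; 48 hr, 37 C, 5% CO2; Hoechst 40 min; imager read of total nuclear intensity, ex 405/em 500-530 nm.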
# MCF10A rereplic = induces DNA re-replication in MCF 10a normal breast cells; Potency, µM (doses to about 46.1 µM), without a hit: at the top dose activity, positive = re-replication, most hits filed as activators; MCF 10A DNA re-replication, Hoechst nuclear intensity, 48 h; 2.9% of 350,000 active; AID 624296; note: potency is the fitted concentration of half-maximal effect; % of control where 0% means no effect; nearly all actives have a fitted effect of over 50% in size
# VP16 counter = counter-screen for ROR gamma inhibitors: Gal4-VP16 reporter | 3.5% of 310,000 active | Potency, µM (doses to about 53.6 µM), for the others: at the top dose activity, negative = inhibition, usual class: inhibitors | Drosophila S2 Gal4-VP16 UAS-luciferase, luminescence, 20 h;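 note: Gal4-VP16 expression switched on by copper sulfate through the metallothionein promoter; potency is the fitted concentration of half-maximal effect; % is set by controls: 0 for no effect and ±100 for the full control effect; nearly all actives have a fitted effect of over 50% in size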
# Chronic BCR inh = chronic active BCR signaling inhibition. Potency, µM (highest dose often 46.1 µM), without a hit: at the highest dose activity change, negative = inhibition, usual class: inhibitors. ABC-DLBCL IkBa-CBG/CBR reporter, luminescence ratio, 4 h. 0.05% of 340,000 active; active = well fitted inhibition curve with a large enough effect in the signal ratio, with a control signal flat, not every such curve was filed as active; inconclusive = small, poorly fitted or top-dose-only effect, or effect the other way, or a change in a side signal; the % refers to the signal ratio;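 note: potency is the fitted concentration of half-maximal effect; plate controls were basal doxycycline-induced cells for no effect and cells given 10 µM MG132 for full effect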
#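 TMD8 ABC-DLBCL cells carrying doxycycline-inducible green luciferase fused to IkappaBalpha plus unfused red luciferase were exposed to compounds (up to 46 uM) for 4 hrs at 37C. Activity came from the overlap-corrected green/red luminescence ratio.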
# An asterisk follows results filed as active; ? = inconclusive; / = no result given; [ ] = remark or other dose. Compounds with a hit are over-represented: about 8.3% of the library has one in this group of screens. Unless noted, calls come from the whole dose curve; as a rule, active = well fitted curve in the direction sought with a large enough effect; inconclusive = small, poorly fitted or top-dose-only effect, or another doubt; inactive = no such curve, though single readings can be large; an effect the other way counts as inactive or inconclusive.
SMILES,Giardia killer,RORg inh,SW480 rerep,MCF10A rereplic,VP16 counter,Chronic BCR inh
CCCN1CN(Cc2ccccc2)CNC1=S,-9,6.3µM*,4%,-3%,7.1µM*,5%
COc1ccc(NS(=O)(=O)c2cc(NC(=O)C3CC3)ccc2N2CCCCC2)cc1,-25,18%,?,?,3%,0%
CC(=NNC(=O)c1ccncc1)c1ccc2ccccc2c1O,-12,/,2.3µM*,18µM*,/,/
C=C(C)COc1ccc(-c2n[nH]c(C)c2-c2ccc(Br)cc2)c(O)c1,6,3.2µM*,-4%,0%,4.5µM*,?
S=c1[nH]nc(C2CC2)n1Cc1ccco1,-15,-16%,27%,0%,4%,1%
COc1ccc(OCCSc2nnc3sc4ccccc4n23)cc1,-13,16%,?,6.5µM*,1%,-7%
O=C(Nc1ccccc1N1CCCC1)c1cccc(-c2cc3ccccc3oc2=O)c1,-4,?,?,20%,-6%,8%
CC(NC(=O)NC1CCCCC1)C(c1cccs1)N1CCN(Cc2ccccc2)CC1 (centres undefined),3,-15%,-1%,2%,-18%,-2%
CCOC(=O)N1CCN(S(=O)(=O)c2ccc(C(=O)Nc3nc4ccccc4s3)cc2)CC1,12,15%,-3%,6%,2%,?
Cc1c(C(=O)Nc2nc3ccccc3[nH]2)oc2ccccc12,-9,0.89µM*,?,?,5µM*,?
COc1ccc(/C=C2\COc3ccccc3C2=O)cc1OC,11,?,?,?,?,?
CC(CN1CCCCC1)NC(=O)c1cc(-c2ccccn2)nc2ccc(Cl)cc12 (centres undefined),18,-3%,-4%,-1%,7%,2%
CCCn1c(Cc2ccccc2)n[nH]c1=S,-7,16µM*,4%,-4%,?,-10%
COCCNc1nc(-c2cccc(NS(C)(=O)=O)c2)nc2ccccc12,/,-12%,/,/,-6%,/
O=C(CN1CCN(c2ccccc2O)CC1)NC(=O)NC1CCCC1,37,8%,-6%,?,-11%,-11%
Fc1ccc(-[n+]2nc(Nc3ccccc3)sc2-c2cccc(Cl)c2Cl)cc1,-18,8.9µM*,-2%,-5%,?,-25%
C[C@H](CO)N1C[C@H](C)[C@@H](CN(C)C)Oc2c(NC(=O)CCC(F)(F)F)cccc2C1=O,-18,/,-14%[9.22 µM],-10%,/,1%
COc1ccc(-c2cnc3ccccc3n2)cc1NC(=O)CNC(=O)c1ccccc1,-16,?,28%,?,-23%,4%
O=C(c1cncc(Br)c1)N1CCN(S(=O)(=O)c2ccccc2C(F)(F)F)CC1,-10,27%,-7%,-2%,-2%,-1%
COc1ccc(OC)c(NC(=S)N2CCN(Cc3ccccc3)CC2)c1,-3,-71%,14%,-6%,4%,-3%
Oc1ccc(Br)cc1C1C=C(c2ccc3c(c2)OCO3)NC(c2cccc(F)c2)N1 (centres undefined),-18,/,/,/,/,/
Cc1ccc(/C=N/NC(=O)c2ccc3c(c2)OCCO3)s1,-9,5.6µM*,16µM*,?,?,?
Cc1ccc(COc2cccc(/C=N/NC(=O)c3nnn(-c4nonc4N)c3C)c2)cc1,-1,20%,-8%,2.6µM*,-6%,-1%
CC(=O)C1=C(C)NC(SCC(=O)c2ccc(Cl)c(Cl)c2)=C(C#N)C1c1ccco1 (centres undefined),-7,?,12µM*,2%,-63%,?
O=C(Nc1nc2ccccc2s1)NC1CCCCC1,-7,13µM*,-20%,?,-46%,?
SMILES,Giardia killer,RORg inh,SW480 rerep,MCF10A rereplic,VP16 counter,Chronic BCR inh
O=C(O)c1ccc(Cn2cnc3c(=O)[nH]cnc32)cc1,12,/,1%,0%,/,/
CN(C)c1ccc(N/C=C/C(=O)c2ccc(F)cc2)cc1,11,10µM*,?,?,?,3%
COc1cc(/C=C2\CCc3ccccc3C2=O)cc(OC)c1OC,2,21%,?,?,?,?
CC(NC(=O)c1ccc(Cl)cc1)c1nnc(SCC(=O)NC2=NCCS2)n1C (centres undefined),8,-20%,15%,-10%,0%,3%
COc1ccc(NC(=O)C#Cc2ccccc2)cc1OC,0,2%,27%,10%,10%,?
CC1CCC/C(=C\Nc2ccc(O)cc2)C1=O (centres undefined),21,-3%,-1%,5%,-3%,-4%
O=[N+]([O-])c1ccc(/C=N\NS(=O)(=O)c2ccc(F)cc2)o1,?,?,?,?,14µM*,-3%
CCOc1ccc(S(=O)(=O)NCc2cccnc2)cc1NC(=O)c1ccccc1F,-14,4%,9.2µM*,13µM*,-1%,5%
CCOC(=O)c1ccc(-n2c(CCC(=O)O)ccc2-c2ccc(F)cc2)cc1,-16,5%,3%,-5%,2%,-3%
Cc1cccc(NCc2ccc(O)c3ncccc23)c1,?,6.3µM*,?,?,?,-19%
COCCCNC(=S)Nc1cccc(SC)c1,2,1.6µM*,-24%,7%,11µM*,?
CCc1ccc(N(CC(=O)NC(C)(C)C)C(=O)CCC(=O)Nc2ccccn2)cc1,-3,43%,?,2%,-9%,-7%
CCCCNC(=O)Cn1cnc([N+](=O)[O-])n1,-28,-11%,7.3µM*,1%,19%,2%
O=C(Cn1ncc(N2CCOCC2)c(Cl)c1=O)c1ccc(Cl)cc1,?,37%,-20%,14%,-7%,7%
CC1(C)CC(=O)C2=C(C1)Oc1nc3ccccc3cc1C2C(C#N)C#N (centres undefined),20,3.2µM*,?,9.2µM*,?,?
C=CCNC(=S)NN=C1CCCCCCC1,-5,0.35µM*,-8%,7%,4.5µM*,?
CCN1CCN(CC(=O)N2CCCC(C(=O)c3ccc(Oc4ccccc4)cc3)C2)CC1 (centres undefined),-13,7.9µM*,3%,5%,?,-17%
CCOc1cc2[nH]c(=S)n(C(C)C)c(=O)c2cc1OCC,-13,2µM*,1%,14%,7.1µM*,?
CCCCCCc1cc2cc(C(=O)Nc3ccc(OC)cc3)c(=O)oc2cc1O,-19,11%,15µM*,0.73µM*,-6%,?
N#Cc1ccc(C(=O)CSc2nnc(-c3ccc(C(F)(F)F)cn3)s2)cc1,-15,-7%,3.3µM*,26%,-5%,?
CC(C)(C)c1ccc(OCc2ccc(C(=O)N/N=C/c3ccc([N+](=O)[O-])cc3)o2)cc1,-4,?,8%,?,10µM*,-1%
COC(=O)c1ccccc1N/C=C1\CCc2c(c(C)nn2-c2ccccn2)C1=O,4,19%,1%,8.2µM*,2%,-1%
O=S1(=O)C=C(SCc2ccc(F)cc2)Nc2ccccc21,19,13%,1%,1%,-13%,0%
